Most compounds without a hit are left out; they make up all but 4.8% or so of the library.
SMARCA2 activ – SMARCA2 (BRM) function activators, primary screen, cell-based, luminescence, high throughput | MG213 cells, MMTV-luciferase reporter, dexamethasone, overnight | activation, % at 9.1 µM | 1% of 370,000 active | AID 652017, 2013; in the data active = activation above about 7.8%;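 note: 0% = vehicle wells and 100% = reference activator wells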
ssDAF12 agonist – S. stercoralis DAF-12 nuclear receptor activators, primary screen, cell-based, luminescence, HEK293, GRIP1 co-expression, lit1-tk-luc | Nuclear hormone receptor DAF-12 (Strongyloides stercoralis) | HEK293 ssDAF-12/GRIP1 lit1-tk-luc reporter; % of 3 µM dafachronic acid response | activation, % at 6.8 µM | 1% of 370,000 active;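 active = activation above the mean over all tested compounds plus 3 SD, cut at about 0.9% in these data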;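 note: 0% = DMSO-only wells and 100% = 3 µM delta7-dafachronic acid wells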
hcDAF12 agonist – H. contortus DAF-12 nuclear receptor activators, primary screen, cell-based, luminescence, HEK293, lit1-tk-luc reporter | HEK293 hcDAF-12 lit1-tk-luc reporter; 0% DMSO, 100% Δ7-dafachronic acid | activation, % at 6.8 µM | 1.4% of 370,000 active;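 active = activation above the mean of all tested compounds plus 3 SD, cut at about 5.5% in these data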;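 note: 100% = response to 3 µM Δ7-dafachronic acid high control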
DAX1 inh-1 – DAX1 (NR0B1) inhibitors, primary screen, cell-based, HEK293, Gal4-DAX1, luciferase luminescence | inhibition, % at 6.75 µM | Nuclear receptor subfamily 0 group B member 1 (Homo sapiens), P51843 | HEK293 Gal4-DAX1 luciferase reporter | 0.99% of 340,000 active | AID 504766, 2011;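 active = inhibition above the mean over all tested compounds plus 3 SD, cut at about 4.2% in these data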;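 note: 0% = DAX1-transfected cells with DMSO and 100% = empty-vector control cells with DMSO; inhibition shows as a rise in luminescence from relieved DAX1 repression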
hgDAF12 agonist – H. glycines DAF-12 receptor agonists, primary screen, cell-based, luminescence, HEK293, GAL4 fusion, UAS-luciferase; Nuclear hormone receptor DAF-12 (Heterodera glycines), GAL4 fusion; HEK293 GAL4-hgDAF12 UAS-luciferase reporter, agonist luminescence; normalized to butyrate control; activation, % at 6.8 µM; 1.8% of 370,000 active; AID 687014, 2013;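 active = activation above a cutoff set at the mean of all screened compounds plus 3 SD, cut at about 10% in these data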;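 note: 0% = DMSO wells and 100% = sodium butyrate wells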
DAX1 inh-2 – DAX1 (NR0B1) inhibitors on StAR promoter, primary screen, cell-based, luminescence, SF-1 (NR5A1), full-length DAX-1 | HEK293T StAR-luciferase reporter, SF-1/DAX-1 repression relief | inhibition, % at 6.8 µM | 1.1% of 370,000 active | AID 652010, 2013;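 active = inhibition above the mean over all tested compounds plus 3 SD, cut at about 3.6% in these data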;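 note: 0% = DAX-1 cells with DMSO and 100% = cells lacking DAX-1 with DMSO; higher inhibition means more luminescence from relief of DAX-1 repression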
hgDAF12 conf – H. glycines DAF-12 receptor agonists, confirmation, cell-based, luminescence, HEK293, GAL4-LBD fusion; shares compounds with hgDAF12 agonist; HEK293 GAL4-hgDAF12 luciferase reporter, agonist mode; percent of butyrate response; activation, % at 6.8 µM; 80% of 3,300 active; AID 743050, 2013;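 active = mean activation over triplicate wells above the hit cutoff derived from the earlier primary screen, cut at about 11% in these data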;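 note: 0% = DMSO low control and 100% = 2 mM sodium butyrate high control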
LXRb DAF12 ctr – LXR agonists, Gal4 luciferase reporter, confirmation, counter-screen for hgDAF-12 agonist project, cell-based, luminescence, HEK293, H. glycines campaign; shares compounds with hgDAF12 agonist; 24 h; activation, % at 6.8 µM; 3,300 tested, under 10 active; AID 743051, 2013;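 active = mean activation of the triplicate above a set limit carried over from the primary screen, none filed active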
Target sequence (P55055 whole entry, looked up, the tested form may be a part): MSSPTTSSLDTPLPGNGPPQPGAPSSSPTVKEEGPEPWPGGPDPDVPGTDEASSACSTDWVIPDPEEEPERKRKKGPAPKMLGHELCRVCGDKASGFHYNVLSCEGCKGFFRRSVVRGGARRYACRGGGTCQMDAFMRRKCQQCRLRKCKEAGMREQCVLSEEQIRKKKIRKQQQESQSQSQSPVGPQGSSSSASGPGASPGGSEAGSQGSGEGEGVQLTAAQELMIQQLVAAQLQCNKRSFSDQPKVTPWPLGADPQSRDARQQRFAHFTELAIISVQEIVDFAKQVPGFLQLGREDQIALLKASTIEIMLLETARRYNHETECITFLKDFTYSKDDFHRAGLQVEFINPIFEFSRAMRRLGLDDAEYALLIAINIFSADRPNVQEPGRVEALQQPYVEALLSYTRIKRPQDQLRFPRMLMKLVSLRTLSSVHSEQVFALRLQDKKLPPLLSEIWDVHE
Numbers without * were called inactive; x = no result shown.

SMILES	SMARCA2 activ	ssDAF12 agonist	hcDAF12 agonist	DAX1 inh-1	hgDAF12 agonist	DAX1 inh-2	hgDAF12 conf	LXRb DAF12 ctr
Cc1ccc(C2(C)NC(=O)N(CC(=O)Nc3ccc(-c4nc5ccc(C)cc5s4)cc3)C2=O)cc1 (stereo unspecified)	4.2	1.1*	4.4	1.4	23.7*	2.3	11.8*	0.5
CCN(CC)C(=O)[C@H]1C[C@@H]2[C@H](C[C@@H](c3ccccc3)[C@H]1C)N(c1ccc(F)cc1)C(=O)N2C/C=C(\C)CCC=C(C)C	-5.9	-1.1	-1.2	x	0.9	0.4	x	x
Nc1nc(CSc2ncn(-c3ccccc3)n2)cs1	x	x	x	2.3	x	x	x	x
COc1ccc(CCNC(=O)COc2ccc(N(C)S(=O)(=O)c3ccc(Cl)cc3)cc2)cc1	-4.5	-2.0	-2.1	1.8	-1.3	0.1	x	x
O=C(/C(=C(/[O-])c1ccccc1)[n+]1ccccc1)c1ccc([N+](=O)[O-])cc1	1.1	-1.7	0.6	0.9	2.9	0.8	x	x
COc1cc(SC)ccc1C(=O)Nc1ccc2ncccc2c1	4.5	2.4*	3.8	1.5	15.3*	3.1	16.9*	1.1
O=C1c2ccccc2NC(c2ccccc2)N1/N=C/c1ccccc1 (stereo unspecified)	3.2	0.8	4.9	0.8	14.7*	3.3	15.2*	0.6
CC(=O)Nc1ccc2c(c1)OCCOCCOc1cc(NC(C)=O)ccc1OCCOCCOCCO2	6.3	-0.3	-2.7	x	-2.0	-0.9	x	x
Cc1ncc(CO)c(CNc2ccc(-c3nc4ccccc4[nH]3)cc2)c1O	7.6	-0.8	1.5	1.0	15.8*	1.9	13.3*	0.6
CCCC12CN3CCN(CC(C3)/C1=N\NC(=O)c1ccc(F)cc1)C2	1.2	-0.8	-0.2	0.0	13.3*	0.6	1.8	0.2
O=C(OCCCN1CCC2(CCCCC2)C1=O)c1ccccc1	-2.3	-0.9	-0.9	x	-0.8	0.7	x	x
CCCCCCCCN1C(=O)[C@@H](CC(=O)NCC2CCCCC2)C[C@@]2(C(=O)OC)C1=C[C@H](C1CCCC1)O[C@@H]2C	1.4	-0.4	0.4	x	6.5	0.4	x	x
O=C(NCC1CCCO1)c1cc(-c2ccccc2)on1 (stereo unspecified)	1.1	0.3	6.5*	4.3*	42.0*	2.2	48.4*	0.6
O=C(Nc1nccs1)C(Br)C(Br)c1ccccc1 (stereo unspecified)	5.6	-0.4	6.4*	0.2	15.8*	1.4	19.4*	0.8
O=C(NCc1ccc(Cl)cc1)c1ccc(OCC2CCCO2)cc1 (stereo unspecified)	-1.0	-0.4	-0.5	1.0	2.5	-0.4	x	x
Cc1ccc(C(=O)CSc2ccccn2)cc1	5.0	0.4	5.1	2.7	15.4*	2.9	13.6*	0.5
Cc1sc2ncnc(N[C@@H](CCC(=O)O)C(=O)O)c2c1C	0.2	-0.7	0.1	0.6	-1.1	0.2	x	x
O=Cc1ccc(-c2nc3ccccc3s2)o1	6.0	-0.2	6.0*	-1.0	13.6*	1.7	10.8*	0.5
O=C(NCC1CCCO1)c1cc(-c2ccc(F)cc2)no1 (stereo unspecified)	0.4	0.4	4.0	2.2	18.4*	2.1	19.1*	0.1
COc1ccc(C(O)c2nc(-c3cnc4ccccc4c3)cs2)cc1 (stereo unspecified)	0.2	0.1	1.8	x	9.7	1.8	x	x
O=C(NC1CC1c1ccccc1)N1CCC(c2nc3ccc(Cl)cc3[nH]2)CC1 (stereo unspecified)	-5.3	-1.5	-1.1	x	-0.6	-1.5	x	x

Screening results deposited in PubChem BioAssay by The Scripps Research Institute Molecular Screening Center.
